Calls of active or inactive are those of the source.

The values below come from PubChem BioAssay.

One assay can be described thus: small-molecule microarray binders of probe aXIP, primary screen, biochemical, NeuroSMM set, 635/667 nm fluorescence (AID 1119).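 Note: probe is the protein aXip251-270 applied at 1 µg/mL to compound-printed slides; binding of probe to printed compounds measured as 667 nm fluorescence plus signal to noise.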 To be noted: higher = more signal, called active from +8 up or from −8 down.
For `C=CC[C@]1(C(=O)NCCN2CCOCC2)N=C(c2ccc(OCCCO)cc2)O[C@H]1c1ccccc1N=[N+]=[N-]`, the composite Z-score is 0.581 (inactive).
As for `C=CCNC(=O)[C@@H]1[C@H]2C(=O)O[C@H](c3ccccc3)[C@H](c3ccccc3)N2[C@H](c2ccccc2OCCO)[C@@]12C(=O)N(C(=O)OCCOC)c1ccc(C#CCC(C(=O)OC)C(=O)OC)cc12`, the composite Z-score was 1.26 (inactive).
Turning to `CC(C)[C@H]1COC(=O)N1C(=O)[C@H]1[C@@H](c2ccccc2)N(c2ccccc2)O[C@@H]1C`, the composite Z-score was 1.77 (inactive).
On to `O=C1O[C@@H](c2ccccc2)[C@@H](c2ccccc2)N2[C@@H](c3ccc(O)cc3)[C@]3(C(=O)Nc4ccc(C#CCCO)cc43)[C@@H](C(=O)O)[C@H]12`, for which the composite Z-score is 0.674 (inactive).
As to `Cc1ccc(S[C@]2(C(=O)NCCCN(C)C)CC(=O)N(C(C)C)[C@@H]2c2ccc(CO)cc2I)cc1`, the composite Z-score was -0.181 (inactive).
For the molecule `Cc1ccc(N2C(=O)c3ccccc3[C@](C)(C(=O)NCCN3CCOCC3)[C@@H]2c2ccc(CO)cc2)nc1`, the composite Z-score was -0.559 (inactive).
For `COC(=O)C(CC#Cc1ccc2c(c1)[C@]1(C(=O)N2)[C@H](C(=O)N2CCCCCCC2)[C@H]2C(=O)O[C@H](c3ccccc3)[C@H](c3ccccc3)N2[C@@H]1c1ccccc1OCCO)C(=O)OC`, the composite Z-score was 10.6 (active).

Another assay is described as follows: small-molecule binders of probe aNOTCH3, primary screen, biochemical, small-molecule microarray, 635/667 nm fluorescence (AID 1120).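 Note: probe is a biotin-tagged antibody raised against NOTCH3 rather than NOTCH3 protein; score merges spot fluorescence near 667 nm with spot signal to noise.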 To be noted: higher = more signal.
Molecule `Oc1ccc2cc[n+](Cc3cccc(OC(F)(F)F)c3)cc2c1` came in with a composite z-score of -0.215.
For the molecule `CC1CC/C=C\[C@H]2OC34C=CCN(CCN5CCOCC5)C(=O)[C@H]3N(CCCCCO)C(=O)[C@@H]4C2C(=O)O1` (stereo partly drawn), the composite z-score is -0.178.
On the same count and under the same terms, in the case of `C=C(C(=O)CC[C@@H](OC(=O)c1cccnc1)c1ccc(CO)o1)C(C)C` it was 0.101.
Molecule `C=CCC(OC(C)=O)[C@@H]1[C@@H](N(Cc2cc3ccccc3o2)C(=O)c2cccc3ccccc23)c2cc(OCCCO)ccc2N1C(=O)Cc1ccc(OC)cc1` (stereo partly drawn) showed a composite z-score of 0.0602.
Consider `C=CCN1C(=O)[C@]2(COC(c3ccc(OCCCO)cc3)=N2)Cc2ccccc21`, for which the composite z-score is -0.0362.
The same measure, in the same setting: in the case of `O=C(NCc1ccccc1)[C@@H]1c2ccccc2C(=O)N(C2CCCCC2)[C@H]1c1ccc(CO)cc1` it was -0.112.
The molecule `[N-]=[N+]=NCc1ccccc1C[C@@]1(C(=O)NCc2ccccc2)N=C(c2ccc(OCCCO)cc2)O[C@@H]1c1ccccc1CN=[N+]=[N-]` had a composite z-score of 0.328.
`CCOC(=O)C=Cc1cccc(OC)c1O` yielded a composite z-score of -0.426.
Molecule `CN(C)CCCC[C@@H]1NC(=O)[C@H]2C[C@@H](C(=O)NCCCCCNC(=O)CS)[C@@H](c3ccc(O)cc3)N2C1=O` yielded a composite z-score of -0.374.
On the same count and under the same terms, under `COC(=O)[C@@]1(Cc2ccccc2)[C@H]2c3cc(C(=O)N(C)C)n(Cc4cc(F)c(F)c(F)c4)c3C[C@H]2CN1C(=O)c1ccccc1` stands 0.692; under `C=C(C)[C@@H]1CC=C(C(O)C2C=CC3C(=O)N(Cc4ccccc4)C(=O)C3N2n2cnnc2)CC1` (stereo partly drawn), 0.0297; under `O=C(NCCN1CCOCC1)[C@@H]1c2ccccc2C(=O)N(Cc2cc(F)cc(C(F)(F)F)c2)[C@H]1c1ccc(CO)cc1`, 0.49.
As for `O=C1O[C@H](c2ccccc2)[C@H](c2ccccc2)N2[C@H]1[C@@H](C(=O)NC[C@H](O)c1ccccc1)[C@]1(C(=O)Nc3ccc(C#CC4(O)CCCCCC4)cc31)[C@H]2c1ccccc1OCCO`, the composite z-score is -0.0694.
As to `C=C(/C(=C/C[C@@H](OC(=O)c1ccncc1)c1ccc(CO)o1)c1cc(C(=O)OC)ccc1OC)C(C)C`, the composite z-score was determined as 0.0311.
`COc1ccc([Si](C)(C)[C@@H]2[C@@H](CCO)O[C@]3(C(=O)N(Cc4ccccc4)c4ccc(N(C=O)c5ccccc5)cc43)[C@H]2C)cc1` showed a composite z-score of -0.159.
The molecule `CCCCCCC#C[Si](O[C@H](c1ccccc1)c1cn([C@H](C)c2ccccc2)nn1)(C(C)C)C(C)C` displayed a composite z-score of 0.155.
Still for that read-out and setting: under `[N-]=[N+]=NCc1ccccc1[C@@H]1OC(c2ccc(OCCCO)cc2)=N[C@]1(Cc1ccccc1)C(=O)O` stands -0.0362; under `CCCC[C@@H]1C[C@H]1[C@@H](NC(=O)c1ccccc1)c1ccc(-c2ccccc2)cc1`, -0.0647; under `Cc1ccc(S[C@]2(C(=O)NCCN3CCOCC3)CC(=O)N(C3CCCCC3)[C@@H]2c2ccc(CO)cc2)cc1`, 0.0525.
`CC(C)NC(=O)[C@@]1(c2ccc([N+](=O)[O-])cc2)CC(=O)N(C(C)C)[C@@H]1c1ccc(CO)cc1` came in with a composite z-score of -0.399.
With `C=CCN1Cc2ccccc2C[C@@]2(COC(c3ccc(OCCCO)cc3)=N2)C1=O`, the composite z-score turned out to be 0.0596.
`COCCn1c(C(=O)N2CCCC2)cc2c1C[C@H]1CN(C(=O)c3ccccc3)[C@@](Cc3ccc(OC)cc3)(C(=O)OC)[C@@H]21`: the composite z-score stood at 0.512.
Still for that read-out and setting: in the case of `C=C[C@@H](C)[C@@H](OC(=O)Nc1ccc(OC)cc1)c1ccc(O)c2ccccc12` it was -0.155; in that of `COCCOC(=O)N1C(=O)[C@@]2(c3ccccc31)[C@H](C(=O)N1CCCCCCC1)[C@H]1C(=O)O[C@H](c3ccccc3)[C@H](c3ccccc3)N1[C@@H]2c1ccccc1OCCO`, 1.5; in that of `COCCn1c(C(=O)N(C)C)cc2c1C[C@H]1CN(C(=O)c3ccccc3)[C@@](Cc3ccc(F)cc3)(C(=O)OC)[C@@H]21`, 0.073.
With `CC(C)N1C(=O)c2ccccc2[C@](C)(C(=O)NCCCN(C)C)[C@@H]1c1ccc(CO)cc1`, the composite z-score is -0.149.
`O=C1C2C=CC(C(O)c3ccc(-c4ccccc4)s3)N(Nc3ccccc3F)C2C(=O)N1c1ccccc1` (stereo not drawn) registered a composite z-score of 0.113.
Still for that read-out and setting: under `CN1C(=O)C2C(C1=O)C1C=C(c3ccc(CO)cc3)C2C(C2CC2)N1Cc1sc2ccccc2c1Cl` (stereo not drawn) stands 0.248; under `CO[C@H]1O[C@H](CO)[C@@H](OC(=O)Nc2ccc3c(c2)OCO3)[C@H](OC(=O)Nc2ccc3c(c2)OCO3)[C@H]1OC(=O)Nc1ccc2c(c1)OCO2`, 0.307; under `C=CC[C@]1(C(=O)NCCN2CCOCC2)N=C(c2ccc(OCCCO)cc2)O[C@H]1c1ccccc1N=[N+]=[N-]`, 0.0303.
`C=CCNC(=O)[C@@H]1[C@H]2C(=O)O[C@H](c3ccccc3)[C@H](c3ccccc3)N2[C@H](c2ccccc2OCCO)[C@@]12C(=O)N(C(=O)OCCOC)c1ccc(C#CCC(C(=O)OC)C(=O)OC)cc12` yielded a composite z-score of 1.41.
For the molecule `CC(C)[C@H]1COC(=O)N1C(=O)[C@H]1[C@@H](c2ccccc2)N(c2ccccc2)O[C@@H]1C`, the composite z-score is 0.0893.
Molecule `O=C1O[C@@H](c2ccccc2)[C@@H](c2ccccc2)N2[C@@H](c3ccc(O)cc3)[C@]3(C(=O)Nc4ccc(C#CCCO)cc43)[C@@H](C(=O)O)[C@H]12` returned a composite z-score of 1.05.
Regarding `Cc1ccc(S[C@]2(C(=O)NCCCN(C)C)CC(=O)N(C(C)C)[C@@H]2c2ccc(CO)cc2I)cc1`, the composite z-score is -0.004.
Turning to `Cc1ccc(N2C(=O)c3ccccc3[C@](C)(C(=O)NCCN3CCOCC3)[C@@H]2c2ccc(CO)cc2)nc1`, the composite z-score was -0.279.
For the molecule `COC(=O)C(CC#Cc1ccc2c(c1)[C@]1(C(=O)N2)[C@H](C(=O)N2CCCCCCC2)[C@H]2C(=O)O[C@H](c3ccccc3)[C@H](c3ccccc3)N2[C@@H]1c1ccccc1OCCO)C(=O)OC`, the composite z-score is 2.26.
